Most compounds without a hit are left out; they make up all but 3.5% or so of the library.
Anthrax LF inh2: anthrax lethal factor protease inhibition. multiplex microsphere protease cleavage assay, LF. P15917. actives 0.12% (n = 360,000). AID 588501. inhibition, % at 10 µM
BoNT-A LC inh2: inhibitors of Botulinum neurotoxin A light chain protease. multiplex microsphere protease substrate cleavage, flow cytometry. inhibition, % at 10 µM. actives 0.17% (n = 360,000)
BoNT F protease: blocks Botulinum neurotoxin F light chain protease; inhibition, % at 10 µM; actives 0.22% (n = 360,000); AID 588497; Multiplex microsphere protease cleavage assay, flow cytometry; in the data active = inhibition above about 35%, passing the limit was not always enough; inconclusive = no clear call, values can overlap the other calls
Bead autofluor: compound fluorescence in toxin protease inhibitor counterscreen | AID 624483 | fluorescence intensity (no concentration beside the values) | compound autofluorescence counterscreen, microsphere flow cytometry; hits give high values | actives 3.1% (n = 360,000); in the data active = fluorescence intensity above about 16000; inconclusive = no clear call, values can overlap the other calls
Hits are given with their value; 0 = inactive; ? = inconclusive. Rule as the data show it, unless noted: active = inhibition above about 30%; inconclusive = no clear call, values can overlap the other calls; inactive = below that.

SMILES	Anthrax LF inh2	BoNT-A LC inh2	BoNT F protease	Bead autofluor
CC(NNC(=S)N1CCCCCC1)c1ccc2ccccc2n1 (centres undefined)	0	0	0	0
C=C1[C@@H](O)[C@H](Cc2ccccc2)N(Cc2ccccc2Br)S1(=O)=O	0	0	0	0
O=C1CCC[C@@H]2C[C@@]3(C[C@@H]4CCN1[C@H]24)Nc1cc(Cl)c(Cl)cc1NC3=NCc1ccccc1	0	0	0	0
COc1ccc(CN2C(=O)COc3ccccc3C2c2nc3ccccc3[nH]2)cc1 (centres undefined)	0	0	0	0
COc1ccc(SCC(O)Cn2c3ccccc3c3ccccc32)c(OC)c1 (centres undefined)	0	0	0	0
CS(=O)(=O)NC1CCN(Cc2ccccc2)CC1	0	?	0	22396
OC(c1ccc2ccccc2c1)c1ncc(-c2cccc3ccccc23)[nH]1 (centres undefined)	0	0	0	0
CC1CC(=O)N(Cc2ccccc2)c2ccccc2N1C=O (centres undefined)	0	0	0	20499
O=C(O)Cn1ccc2cc(S(=O)(=O)N3CCCCCC3)ccc21	0	0	0	?
O=C(N1CCOCC1)n1cnc2ccccc21	0	0	0	0
Cc1cc(C)nc(SCCCn2c(=O)[nH]c3ccccc32)n1	0	0	0	16659
CCc1cccc(NC(=O)C2CC2c2ccccc2)c1 (centres undefined)	0	0	36	0
CC(=NCCCN1CCOCC1)c1c(O)[nH]c(=O)[nH]c1=O	0	0	0	20875
O=C(CCC(=O)OC(C(=O)c1ccccc1)c1ccccc1)Nc1ccccc1 (centres undefined)	0	0	0	21923
CC(C)(C)OC(=O)N1CCC[C@@H]1C(=O)NCc1ccccc1Cl	0	0	0	0
Cc1cc(C)c(OCC(=O)OCC(=O)N(C)C2CCS(=O)(=O)C2)c(C)c1 (centres undefined)	0	0	0	0
CCOC(=O)c1c(C)[nH]c(C)c1C(=O)COC(=O)c1cccc(S(=O)(=O)N(CC)CC)c1	0	0	0	0
COc1ccc(C2C(=O)N(CCc3ccccc3)CC(=O)N2C2CCCC2)cc1 (centres undefined)	0	0	0	23925
CC1=C(C(=O)NCc2ccccc2)C(c2ccc(C)o2)n2ncnc2N1 (centres undefined)	0	?	0	20601
Cc1cc(C(F)F)n2nc(C(=O)Nc3cccnc3Cl)nc2n1	0	0	0	0
Cc1cc(SCC(=O)N(C)C2CCCCC2)nc2ccccc12	0	0	0	0
COc1ccc(-c2cc(C(F)(F)F)c(C#N)c(SCC(=O)Nc3nc(C)co3)n2)cc1	0	0	0	0
CCN(C)C1CN(Cc2cn(Cc3ccc(C(F)(F)F)cc3)nn2)S(=O)(=O)C1 (centres undefined)	0	0	0	0
CCN(CC)CCCN(Cc1cc2cc3c(cc2[nH]c1=O)OCO3)C(=O)Nc1ccccc1OC	0	0	0	0
CCOc1ccc(C(=S)N2CCCC2)cc1OC	0	0	0	0
SMILES	Anthrax LF inh2	BoNT-A LC inh2	BoNT F protease	Bead autofluor
Cn1c(O)c(C2=c3ccccc3=NC2=O)sc1=Nc1ccc(Cl)cc1	0	0	0	19149
Cc1ccc(NC(=O)c2ncn(CCCN3CCN(c4ncccn4)CC3)n2)cc1C	0	0	0	0
CCOC(=O)CC1NC(=O)c2ccccc21 (centres undefined)	0	0	0	0
C/C(=N\OC(=O)c1ccc(F)cc1)c1nccs1	0	0	0	23617
COCCNC(=O)C1CCCN(C(=O)COc2ccc(Cl)cc2Cl)CC1 (centres undefined)	0	0	0	0
COC(=O)C1=C(C)N(C)C(=O)NC1c1cc(Cl)cc(Cl)c1OC (centres undefined)	0	?	0	17435
CCOC(=O)c1c[nH]n2c(=O)cc(C)nc12	0	0	0	0
O=C(COc1cccc(C(F)(F)F)c1)NCCCN1CCCC1=O	0	?	0	16354
Cc1ncoc1C(=O)Nc1cccc(Cl)c1C	0	0	0	23395
COc1cccc(C(C)(O)c2nc(-c3ccc4c(c3)OCO4)cs2)c1 (centres undefined)	0	0	0	0
COCCCN1C(=O)C(CC(=O)NCc2cccs2)CC(C(=O)N2CCCCCC2)=C1C (centres undefined)	0	0	0	0
Cc1nccn1CC(=O)c1ccccc1	0	0	0	0
CCCCCCC(C)OC(=O)c1ccccc1C(=O)O (centres undefined)	0	0	34.7	0
Cc1ccc(NC(=O)CSc2nc3nn(-c4ccccc4)c(=O)c-3c3n2CCCCC3)cc1F	0	0	0	0
CCOC(=O)c1cc(=O)nc(N)s1	0	0	0	0
O=C(O)c1cc(NCc2ccccc2C(F)(F)F)ccc1N1CCOCC1	0	?	0	22050
CC1CCN(S(=O)(=O)c2cc(Br)cc(C(=O)NC3=NCCS3)c2)CC1	0	0	0	24164
CCCOc1ccc(C2C(=O)N(C3CCCCC3)CC(=O)N2C2CC2)cc1OC (centres undefined)	0	0	0	20615
COCCNC(=O)C1(C)CCN(C(=O)c2cccnc2Oc2ccccc2)C1 (centres undefined)	0	0	0	0
O=C1CCCC2=C1C1(CCCC1)N=C(Nc1nc3ccccc3s1)N2	0	0	0	0
Cc1ccc(CN(C)C(=O)c2ccccc2Oc2ccccc2)o1	0	0	0	21202
COCCNC(=O)C1(C)CCCN(Cc2ccc(Cl)nc2)C1 (centres undefined)	0	0	0	0
COc1ccc(CCn2c(O)c(C=NCc3ccc4c(c3)OCO4)c(=O)[nH]c2=O)cc1OC	0	0	0	0
O=C(COc1ccccc1)NNc1c2ccccc2nc2ccccc12	0	0	0	0
Cc1noc(C)c1CSc1nc2sc(C)c(C)c2c(=O)n1-c1ccccc1	0	0	0	0
SMILES	Anthrax LF inh2	BoNT-A LC inh2	BoNT F protease	Bead autofluor
CCOC(=O)C1CCCn2c1nc1sc3c(c1c2=O)CCCC3 (centres undefined)	0	0	0	23606
Cn1c(=O)c2c(nc(OCc3ccc4c(c3)OCO4)n2Cc2ccccc2Cl)n(C)c1=O	0	0	0	0
Cc1ccc(OCc2nc(-c3ccc(Cl)cc3)n[nH]2)cc1	0	0	0	19787
COc1cc(C=O)ccc1OCCSc1ccc(C)cc1	0	0	0	18295
CC(C)(C)NC(=S)Nc1ccc(Br)cc1	0	0	0	22615
COc1cccc(-c2oc3c(c2C#CC2(N)CCCCC2)C(O)CCC3)c1 (centres undefined)	0	0	0	0
N=c1n(-c2ccccc2)c(O)cc(=O)n1-c1ccccc1	0	0	0	22975
CC(=O)c1ccc(OCC(C)C)c(CC(C(N)=O)C(N)=O)c1	0	0	0	0
O=C(O)CC(C(=O)O)C(=Cc1ccccc1)c1ccccc1 (centres undefined)	0	0	0	0
CC(=O)c1cccc(NC(=O)NC(C)C2CCCO2)c1 (centres undefined)	0	0	0	0
CCOc1ccccc1C(=O)NCCc1cnc[nH]1	0	0	0	0
